Only some compounds are listed: those with a hit (about 7.4% of all), similar ones and a draw of the others.
ELG1 genotoxic: inducers of genotoxicity in HEK293T ELG1-luciferase cells; HEK293T ELG1-luciferase reporter, luminescence, 16 h; Potency, µM (top dose mostly 46 µM), most hits filed as activators; AID 504466; actives 1.3% (n = 330,000); further: nearly all actives have a fitted effect of over 60% in size
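Quantitative HTS format in 1536-well plates. HEK293T ELG1-luciferase reporter cells receive test compound and are incubated 16 hr at 37 °C, 5% CO2; ONE-Glo added, 30 min room temperature, then luminescence read.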
SMN2 splice enh: SMN2 splice variant enhancement; HEK293 SMN2-luciferase splicing reporter, luminescence, 30-36 h; Potency, µM (series often up to 46.1 µM), hits mostly activators; actives 2.8% (n = 210,000); AID 1458; further: nearly all actives have a fitted effect of over 55% in size
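qHTS luciferase splicing reporter: luminescence rises when SMN2 exon 7 is included in transfected HEK293 cells. Compound exposure lasted 30-36 h at 37C, with 4.5 mM final sodium butyrate as control, followed by a ONE-Glo read.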
Rab9 promoter act: Rab9 promoter activation; Huh7 Rab9 promoter-luciferase reporter, luminescence, 24 h; Potency, µM (doses to about 9.22 µM), actives largely listed as activators; actives 2.8% (n = 320,000); further: nearly all actives have a fitted effect of over 60% in size
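Huh7 cells stably carrying Rab9 promoter–luciferase reporter, plated 1500 cells/well, compound added after 2 h and incubated 24 h at 37 °C; luciferase luminescence then read after 10 min with detection reagent.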
NPC1 promoter act: activates the NPC1 promoter; Huh7 NPC1 promoter luciferase reporter, 24 h; Potency, µM (titrated, usually from 9.22 µM), most hits filed as activators; actives 2.4% (n = 320,000); AID 485313; further: nearly all actives have a fitted effect of over 60% in size
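Huh7 cells stably carrying NPC1 promoter–luciferase, plated in Opti-MEM with 10% FBS for 2 h, were exposed to compound in DMSO for 24 h at 37 °C; luciferase reagent was added for 10 min and luminescence read.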
FLuc modulator: firefly luciferase modulation, counter-screen for miR-21 project. purified FLuc, Km substrates, luminescence inhibition. Potency, µM (titrated, usually from 57.5 µM), usual class: inhibitors. actives 6.9% (n = 360,000). AID 588342; further: nearly all actives have a fitted effect of over 55% in size
Target sequence (P08659 whole entry, looked up): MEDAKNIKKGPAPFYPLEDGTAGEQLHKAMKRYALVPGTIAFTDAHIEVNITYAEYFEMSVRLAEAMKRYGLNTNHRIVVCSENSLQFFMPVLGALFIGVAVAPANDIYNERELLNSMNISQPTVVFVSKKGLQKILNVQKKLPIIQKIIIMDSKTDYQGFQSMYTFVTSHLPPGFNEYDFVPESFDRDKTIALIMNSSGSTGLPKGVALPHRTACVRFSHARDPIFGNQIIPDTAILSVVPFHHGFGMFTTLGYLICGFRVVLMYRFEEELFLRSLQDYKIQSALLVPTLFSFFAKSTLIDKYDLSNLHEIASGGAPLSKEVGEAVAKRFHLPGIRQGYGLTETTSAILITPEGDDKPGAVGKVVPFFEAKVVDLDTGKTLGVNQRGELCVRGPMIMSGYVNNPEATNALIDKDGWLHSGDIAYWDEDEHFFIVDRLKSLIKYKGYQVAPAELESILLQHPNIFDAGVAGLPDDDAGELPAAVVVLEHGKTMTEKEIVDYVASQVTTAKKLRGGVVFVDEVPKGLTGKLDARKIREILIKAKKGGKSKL
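Purified P. pyralis luciferase, 10 nM final, with Km-level 10 uM D-luciferin and 10 uM ATP in 50 mM Tris acetate pH 7.5, 10 mM Mg acetate, 0.01% Tween-20, 0.05% BSA; 6-point qHTS titration about 60 µM downward; luminescence read.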
Hits are given with their value; i = inactive; ? = inconclusive; nt = not tested or not shown; [ ] = another dose, or the depositor's remark. The call rests on the fitted dose curve; in most records, active means well fitted curve in the direction sought with a large enough effect; inconclusive means small, poorly fitted or top-dose-only effect, or another doubt; inactive means no such curve, though single readings can be large; an effect the other way counts as inactive or inconclusive.

SMILES	ELG1 genotoxic	SMN2 splice enh	Rab9 promoter act	NPC1 promoter act	FLuc modulator
COc1ccccc1NC(=O)Cn1c(=O)oc2cc(S(=O)(=O)NCc3ccccc3)ccc21	nt	i	nt	nt	i
Cc1ccc(/C=C/C(=O)N2CCc3ccccc32)o1	8.2µM	nt	2.5µM	2.8µM	1.9µM
COc1ccc(-n2nnc3c(SCC(=O)NCc4ccco4)ncnc32)cc1	i	i	i	i	9.53µM
Cc1ccnc(NC(=O)c2ccc3c(c2)OCO3)c1	?	nt	0.45µM	0.5µM	2.1µM
CC(C)Cn1c(=O)c2ccccc2n2c(CCC(=O)Nc3ccc(F)c(F)c3)nnc12	nt	i	nt	nt	i
c1ccc(Oc2cccc(OCCn3cncn3)c2)cc1	i	i	i	i	?
O=C(c1cnn(-c2cccc(F)c2)c1-n1cccc1)N1CCN(c2ccccc2F)CC1	nt	nt	nt	nt	i
CC(NC(=O)c1cc2ccccn2n1)c1ccccc1 (stereo not given)	nt	nt	nt	nt	i
CN(C(=O)c1ccccc1C(=O)OCC(=O)c1ccccc1)c1ccccc1	i	nt	i	i	?
COc1cccc(CC(=O)N2CCc3nc(-c4ccc(OC)cc4C)c4c(c3C2)CO[C@@H](c2ccccc2)C4)c1	nt	i[9.22 µM]	nt	nt	nt
CN(c1ccc(C(=O)NCCSC(C)(C)C)cc1)S(C)(=O)=O	10.3µM	11.2µM	?	?	19µM
Cc1cccc(NC(=O)/C=C/c2cccs2)n1	?	3.16µM	2.51µM	2.82µM	4.78µM
CC(C)c1cccc2nc3c(c([Si](C)(C)C(C)(C)C)c12)Cn1c-3cccc1=O	nt	i	nt	nt	nt
CCOC(=O)c1cc(-c2ccc(OC)cc2)nn1Cc1ccccc1	nt	i	nt	nt	7.6µM
O=C(CCC(=O)c1cccs1)OCC(=O)c1ccccc1F	i	nt	i	i	19µM
Cc1cccc(C(=O)NNC(=O)c2ccccc2C)c1	i	i	i	i	?
Cc1ccc(-c2noc(Cn3cc(S(=O)(=O)N4CCCC4)ccc3=O)n2)cc1	i	nt	i	i	24µM
c1ccc(CCN2CCN(c3ncnc4c3cnn4-c3ccccc3)CC2)cc1	i	i	i	i	i
Cc1ccc(S(=O)Cc2ccc(C(=O)NC3CCCCCC3)o2)cc1 (stereo not given)	nt	i	nt	nt	i
COc1ccc(S(=O)(=O)N2CCCN(CC(=O)Nc3ccc(OC)cc3OC)CC2)cc1	nt	i	nt	nt	i
CNc1ccccc1C(=O)OCC(=O)c1ccccc1	i	?	i	i	7.57µM
Cc1ccc(CNC(=O)C(=O)Nc2c3c(nn2-c2ccc(F)cc2)CSC3)cc1	nt	nt	nt	nt	i
COC(=O)c1sc(NC(=O)c2ccc([N+](=O)[O-])o2)c(C#N)c1C	i	nt	i	i	27µM
CC1(C)OCC(CSC2=C(SCC3COC(C)(C)O3)C(=O)c3ncccc3C2=O)O1 (stereo not given)	nt	i	nt	nt	nt
O=C(Oc1cccc(Nc2ncnc3ccccc23)c1)c1ccccc1Cl	?	i	i	i	17µM
SMILES	ELG1 genotoxic	SMN2 splice enh	Rab9 promoter act	NPC1 promoter act	FLuc modulator
O=C(O/N=C1/CCCc2occc21)c1ccc(F)cc1	i	i	i	i	1.9µM
O=C(c1cc(-c2ccc(Cl)cc2Cl)on1)N1CCCCCC1	4.6µM	nt	0.71µM	0.71µM	1.2µM
Cc1cccc(C(=O)Nc2ccc(OCc3cc(=O)n4ccsc4n3)cc2)c1	nt	i	nt	nt	i
CCOc1ccc(NC(=O)C(C)Sc2nc3ncccc3o2)cc1 (stereo not given)	nt	nt	nt	nt	i
Cc1ccc(NC(=O)CN(C)C(=O)c2cc(-c3ccco3)nc3ccccc23)cc1	i	nt	i	i	24µM
Cc1ccccc1CN1c2ccccc2-c2nc(SCC(=O)NCCc3ccccc3)ncc2S1(=O)=O	nt	nt	nt	nt	i
CC(C)[C@@H](CO)NC(=O)c1ccc2c3n(nc2c1)-c1ccccc1CO3	?	nt	?	0.5µM	1.7µM
O=C1CCCC(O)=C1N=Nc1ccc2c(c1)OCO2	16µM	16µM	3.2µM	?	9.5µM
COc1cc(C(=O)OCC(=O)Nc2ccc(SC(F)F)cc2)cc(OC)c1OC	i	i	i	i	i

Screening data deposited in PubChem by National Center for Advancing Translational Sciences (NCATS).
